Assay [1] in a line: qHTS to identify inhibitors of the type 1 interferon - major histocompatibility complex class I in skeletal muscle: primary screen against the NCATS Mechanism Interrogation Plate v5.0 (MIPE) Libary (AID 1347411). Also: nearly all actives have a fitted effect of over 65% in size. In short, it runs like this:
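Cells were genome-edited human myoblasts carrying a HiBit tag on endogenous HLA-B. They were treated with IFN-beta (4.0 ng/ml) and titrated compounds (top 46 uM) for 24 hrs before lytic HiBiT detection.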

Assay [2] deals with Protein phosphatase 1D (Homo sapiens) (UniProt O15297). Description: RapidFire Mass Spectrometry qHTS Assay for Modulators of WT P53-Induced Phosphatase 1 (WIP1) (AID 1347424).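 Also: amount of dephosphorylated VEPPL-S-QETFS peptide product formed by WIP1.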 Also: potency is read from the fitted curve at half-maximal effect. In short, it runs like this:
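10 nM WIP1 + cpd, 1 h RT; + 2 uM VEPPL-pS-QETFS, 5 min RT; stop 0.5% formic acid; labelled product standard 1 uM; RapidFire MS. Buffer 50 mM Tris pH 7.5, 30 mM MgCl2, 1 mM TCEP.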

The target is the same in assay [3]. The experiment in a line: Rhodamine-PBP qHTS Assay for Modulators of WT P53-Induced Phosphatase 1 (WIP1) (AID 1347425). Put shortly: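 5 nM WIP1 + 10 uM Rh-PBP, 50 mM Tris pH 7.5, 30 mM MgCl2, 1 mM TCEP, 0.1 mM EGTA, BSA; cpds pinned, 1 hr RT; + 10 uM phosphopeptide; fluorescence 1-min reads x 11 min; delta = f1 - f0.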
The nature of assay [4]: Primary qHTS for inhibitors of La Crosse Virus (LACV) - induced cell death in SH-SY5Y cells (AID 1508616).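 Also: top concentration of the series differs between compounds; higher means more rescue of cells from virus-induced death.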 Put shortly:
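Readout was luminescence from ATPLite 1step added after a 6-day LACV infection (0.01 MOI) of SH-SY5Y cells that had received pin-transferred compound 24 hr after seeding.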

The target of assay [5] is Calcium and integrin-binding protein 1 (Homo sapiens) (UniProt Q99828). Description: Primary qHTS for Identification of Calcium Integrin Binding Protein 1 (CIB1) Competitor (AID 1508620).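 Also: GST tagged CIB1 binding a fluorescein labelled alphaIIb integrin peptide tracer; top concentration of the series differs between compounds.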 In short, it runs like this:
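CIB1-GST (1 uM final) and compound incubated 15 min at room temperature before adding FITC-alphaIIb peptide tracer (100 nM final). Competition for binding read by fluorescence polarization (ex 480, em 540) after another 15 min at room temperature.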

Inconclusive results are not listed. A call without a number means that no potency is given here. The source made the active and inactive calls. Calls follow the shape of the dose curve; as a rule, active = well fitted curve in the direction sought with a large enough effect; inconclusive = small, poorly fitted or top-dose-only effect, or another doubt; inactive = no such curve, though single readings can be large; an effect the other way counts as inactive or inconclusive.

Chain of Protein phosphatase 1D (Homo sapiens) (O15297 whole entry, looked up): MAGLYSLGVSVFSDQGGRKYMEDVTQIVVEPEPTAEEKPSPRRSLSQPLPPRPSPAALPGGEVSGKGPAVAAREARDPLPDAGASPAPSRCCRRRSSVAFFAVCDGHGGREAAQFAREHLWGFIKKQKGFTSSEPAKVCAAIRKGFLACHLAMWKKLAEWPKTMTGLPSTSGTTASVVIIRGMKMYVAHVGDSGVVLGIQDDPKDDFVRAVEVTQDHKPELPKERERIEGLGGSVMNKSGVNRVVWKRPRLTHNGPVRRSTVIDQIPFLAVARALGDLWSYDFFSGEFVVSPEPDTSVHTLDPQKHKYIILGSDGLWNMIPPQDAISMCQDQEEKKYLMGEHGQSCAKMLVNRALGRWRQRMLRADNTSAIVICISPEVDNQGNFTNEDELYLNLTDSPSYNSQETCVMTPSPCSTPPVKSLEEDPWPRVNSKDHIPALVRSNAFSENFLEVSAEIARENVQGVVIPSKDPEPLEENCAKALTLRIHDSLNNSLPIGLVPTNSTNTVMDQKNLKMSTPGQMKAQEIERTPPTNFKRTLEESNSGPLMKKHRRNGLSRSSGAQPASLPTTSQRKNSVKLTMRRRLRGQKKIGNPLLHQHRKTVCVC
Chain of Calcium and integrin-binding protein 1 (Homo sapiens) (Q99828 whole entry, looked up): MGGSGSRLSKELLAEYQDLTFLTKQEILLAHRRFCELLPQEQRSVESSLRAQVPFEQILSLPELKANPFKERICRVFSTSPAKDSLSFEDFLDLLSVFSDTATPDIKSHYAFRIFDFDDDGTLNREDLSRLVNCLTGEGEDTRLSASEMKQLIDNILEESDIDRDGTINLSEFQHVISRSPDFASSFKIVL

On to `CCC1=C[C@@H]2CN(C1)Cc1c([nH]c3ccccc13)[C@@](C(=O)OC)(c1cc3c(cc1OC)N(C)[C@H]1[C@@](O)(C(=O)OC)[C@H](OC(C)=O)[C@]4(CC)C=CCN5CC[C@]31[C@@H]54)C2`, for which the Potency result in assay [1], in assay [2] and in assay [5] was “inactive” throughout. Further, the compound was classed as inactive in assay [3] and in assay [4].
For the compound `COc1c(N2C[C@@H]3CCCN[C@@H]3C2)c(F)cc2c(=O)c(C(=O)O)cn(C3CC3)c12`, the Potency result in assay [2] and in assay [5] was “inactive” in each case. Moreover, the outcome in assay [3] and in assay [4] was inactive.
Consider `CCN(CC)CC(=O)OCC(=O)[C@@]1(O)CC[C@H]2[C@@H]3CCC4=CC(=O)CC[C@]4(C)[C@H]3[C@@H](O)C[C@@]21C`, for which the Potency entry in assay [2] and in assay [5] was “inactive” in each case. In addition, the outcome in assay [3] and in assay [4] was inactive.
Turning to `Cc1nc(N)nc(N)c1-c1ccc(Cl)c(Cl)c1`, the Potency entry in assay [2] and in assay [5] was “inactive” each time. Further, the compound was called inactive in assay [3] and in assay [4].
As for `CC(C)(C)CC(=O)OCC(=O)[C@@]1(O)CC[C@H]2[C@@H]3CCC4=CC(=O)C=C[C@]4(C)[C@H]3[C@@H](O)C[C@@]21C`, the Potency result in assay [2] and in assay [5] was “inactive” each time. In addition, the outcome in assay [3] and in assay [4] was inactive.
`COC(=O)C1=C(C)NC(C)=C(C(=O)OCCc2ccc(N3CCN(C(c4ccccc4)c4ccccc4)CC3)cc2)C1c1cccc([N+](=O)[O-])c1` (stereo not given): the Potency entry in assay [2] and in assay [5] was “inactive” each time. The outcome in assay [3] and in assay [4] was inactive.
Take `O=C(Nc1ccc(Cl)cc1)Nc1ccc(Cl)c(C(F)(F)F)c1`: the Potency in assay [2] is 12.6 µM (active). Besides, the call in assay [4] was inactive. The Potency result in assay [5] is “inactive”.
For `O=C(Nc1ccc(Cl)cc1)Nc1ccc(Cl)c(Cl)c1`, the Potency entry in assay [2] and in assay [5] was “inactive” each time. The outcome in assay [3] and in assay [4] was inactive.
Take `CCCCCCCCCCCC[N+](C)(C)Cc1ccccc1`: the Potency result in assay [2] was “inactive”. Moreover, the call in assay [3] and in assay [4] was inactive.

The record behind these values is PubChem BioAssay (NCATS).
